Shown are actives, neighbours in structure and some others; about 4.8% of the full set was active somewhere.
ssDAF-12 act: activators of S. stercoralis DAF-12 nuclear receptor | HEK293 ssDAF-12/GRIP1 lit1-tk-luc reporter, luminescence; % of 3 µM dafachronic acid response | activation, % at 6.8 µM | hit rate 1% among 370,000 | AID 652126;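 active = activation above the mean over all tested compounds plus 3 SD, cut at about 0.9% in these data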
hgDAF-12 ag: activates the H. glycines DAF-12 receptor ligand-binding domain; activation, % at 6.8 µM; hit rate 1.8% among 370,000; HEK293 GAL4-hgDAF12 UAS-luciferase reporter, agonist luminescence; normalized to butyrate control;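 active = activation above a cutoff set at the mean of all screened compounds plus 3 SD, cut at about 10% in these data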
SMARCA2 act: increases SMARCA2 function in MMTV reporter cells. MG213 cells, MMTV-luciferase reporter, dexamethasone, overnight. activation, % at 9.1 µM. hit rate 1% among 370,000; in the data active = activation above about 7.8%
DAX1 inh-1: inhibitors of DAX1 repression of SF-1 activated StAR promoter; AID 652010; hit rate 1.1% among 370,000; inhibition, % at 6.8 µM; HEK293T StAR-luciferase reporter, SF-1/DAX-1 repression relief;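 active = inhibition above the mean over all tested compounds plus 3 SD, cut at about 3.6% in these data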;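 note: higher inhibition means more luminescence from relief of DAX-1 repression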
hcDAF-12 act: activators of H. contortus DAF-12 nuclear receptor. activation, % at 6.8 µM. hit rate 1.4% among 370,000. HEK293 hcDAF-12 lit1-tk-luc reporter, luminescence; 0% DMSO, 100% Δ7-dafachronic acid. AID 652067;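 active = activation above the mean of all tested compounds plus 3 SD, cut at about 5.5% in these data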
DAX1 inh-2: inhibits human nuclear receptor DAX1. HEK293 Gal4-DAX1 luciferase reporter, luminescence. inhibition, % at 6.75 µM. hit rate 0.99% among 340,000;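 active = inhibition above the mean over all tested compounds plus 3 SD, cut at about 4.2% in these data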;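 note: inhibition shows as a rise in luminescence from relieved DAX1 repression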
DAX1 inh confirm: NR0B1 (human) inhibition, confirmation; shares compounds with DAX1 inh-1; HEK293T StAR-promoter luciferase reporter, SF-1/DAX-1 repression; inhibition, % at 6.8 µM; hit rate 87% among 2,400; AID 652134;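 active = inhibition above the average of every tested compound plus 3 SD, cut at about 3.8% in these data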;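 note: active compounds raise luminescence by relieving repression of the StAR reporter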
Target sequence (P51843 whole entry, looked up): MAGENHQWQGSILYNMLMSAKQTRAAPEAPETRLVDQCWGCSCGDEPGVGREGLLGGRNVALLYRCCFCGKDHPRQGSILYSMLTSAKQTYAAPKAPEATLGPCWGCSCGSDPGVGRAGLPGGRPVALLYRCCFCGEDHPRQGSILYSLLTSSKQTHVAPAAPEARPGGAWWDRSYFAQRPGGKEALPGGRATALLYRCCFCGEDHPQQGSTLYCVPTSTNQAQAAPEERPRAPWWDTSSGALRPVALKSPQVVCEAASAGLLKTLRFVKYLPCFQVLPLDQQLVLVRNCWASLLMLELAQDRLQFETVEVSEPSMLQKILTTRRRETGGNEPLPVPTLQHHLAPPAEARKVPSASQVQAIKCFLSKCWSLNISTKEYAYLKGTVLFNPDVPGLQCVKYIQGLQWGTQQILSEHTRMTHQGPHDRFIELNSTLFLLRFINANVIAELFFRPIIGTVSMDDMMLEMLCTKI
SF1 mutant ctr: counter-screen for DAX1 inhibitors: nonselective inhibitors with SF-1 AF2 mutant. shares compounds with DAX1 inh-1. HEK293 StAR-luciferase, luminescence. inhibition, % at 6.8 µM. hit rate 78% among 2,400;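 active = inhibition above the mean of all tested compounds plus 3 SD, cut at about 3% in these data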
Each line names hits and unclear results; the compound was inactive in the other large screens (follow-up assays come after a bar, where shown).

CC(O)CNc1nc2c(c(=O)n(C)c(=O)n2C)n1CCc1ccccc1 (stereo unspecified)	none
COC(CNC(=O)c1ccc2c(c1)ncn2-c1ccc(F)c(F)c1)OC	none
Cc1ccccc1Cn1nnc(C(=O)Nc2ccc3c(c2)OCCO3)c1N	DAX1 inh-1 6.2 | DAX1 inh confirm 8.7 | SF1 mutant ctr 7.4
CCCCN(CC)CCCNC(=O)c1cc2c(=O)n(C)c3ccccc3c2n1C	DAX1 inh-1 4.7 | DAX1 inh confirm 8.7 | SF1 mutant ctr inactive
COc1ccc(OCC(=O)N/N=C2\CCc3ccccc32)cc1	none
Cc1ccc(S(=O)(=O)NCCCCCCNS(=O)(=O)c2ccc(C)cc2)cc1	none
Nn1c(-c2cccc([N+](=O)[O-])c2)nc2ccccc2c1=O	none
Cc1ccc(-c2cc(C(=O)N3CCCC3)no2)cc1	DAX1 inh-1 4.9 | DAX1 inh confirm 8.6 | SF1 mutant ctr inactive
O=C(NC1CCCC1)c1cc2cc(Br)ccc2o1	DAX1 inh-1 7.0 | DAX1 inh confirm 7.8 | SF1 mutant ctr 4.1
CCOC(=O)N1CCC(NC(=O)c2ccc3c(c2)N=C(C)c2c(C)ccc(C)c2S3)CC1	DAX1 inh-1 9.0 | DAX1 inh confirm 14.8 | SF1 mutant ctr inactive
N/C(=N\OC(=O)c1ccccc1)c1ccn[nH]1	DAX1 inh-1 11.7 | DAX1 inh confirm 8.2 | SF1 mutant ctr 4.9
CSc1ccccc1OCc1cc(C(=O)N2CCCC(C)C2)no1 (stereo unspecified)	hgDAF-12 ag 12.0, DAX1 inh-1 6.5 | DAX1 inh confirm 8.3 | SF1 mutant ctr 4.0
CCCOc1ccc(C(C(=O)OCCN(CC)CC)c2ccccc2)cc1 (stereo unspecified)	none
CC(C(=O)NCc1ccc2c(c1)OCO2)c1ccc([N+](=O)[O-])cc1 (stereo unspecified)	none
O=C(COC(=O)C1CC2C=CC1C2)Nc1cccc(S(=O)(=O)N2CCOCC2)c1 (stereo unspecified)	none
O=C(CSc1nc2[nH]c(=O)cc(O)c2s1)Nc1cccc(Br)c1	DAX1 inh-1 5.7 | DAX1 inh confirm inactive | SF1 mutant ctr inactive
CCOCC(=O)Nc1c(C(=O)Nc2ccc3c(c2)OCCO3)oc2ccccc12	DAX1 inh-1 7.0 | DAX1 inh confirm 6.3 | SF1 mutant ctr 3.1
CC1(c2ccccc2)CC(c2ccccc2)=Nc2ccccc2N1 (stereo unspecified)	none (no result: ssDAF-12 act, hgDAF-12 ag, SMARCA2 act, DAX1 inh-1, hcDAF-12 act)
CN(C)c1ccc(C=Nc2ccccc2C(N)=O)cc1	ssDAF-12 act 1.9, DAX1 inh-1 5.8, hcDAF-12 act 10.3 | DAX1 inh confirm 19.4 | SF1 mutant ctr 9.1
CCOC(=O)N1CCN(C(=O)c2cc(COc3c(F)cccc3F)on2)CC1	hgDAF-12 ag 11.5, DAX1 inh-1 7.8 | DAX1 inh confirm 8.9 | SF1 mutant ctr 5.7
CCOC(=O)c1c(C)[nH]c(C(=O)NNC(=O)c2ccccc2F)c1C	DAX1 inh-1 5.1 | DAX1 inh confirm 8.3 | SF1 mutant ctr 6.5
Cc1onc(NC(=O)NC(=O)c2ccccc2F)c1Br	none
Cc1ccccc1NC(=O)/C(C#N)=C/c1ccsc1	none
Cc1ccc(C)c(OCc2cc(C(=O)N3CCOCC3)no2)c1	DAX1 inh-1 5.7 | DAX1 inh confirm 5.3 | SF1 mutant ctr 4.7
N#Cc1ccc(CSc2ccccn2)c(Cl)c1	none
O=C(Cn1cccn1)c1ccccc1	none
COC1CCN(C(=O)c2cc(COc3cc(C)ccc3C)on2)CC1	none
Cc1cc(C)nc(SCc2csc(-c3ccccc3)n2)n1	hgDAF-12 ag 11, DAX1 inh-1 5.2 | DAX1 inh confirm 12 | SF1 mutant ctr 6.3
CCCCn1c(SCc2nc3ccccc3s2)nc2ccccc2c1=O	none
COc1ccc(N=C2C(=Nc3ccc(OC)cc3)N(c3ccc(OC)cc3)C(=S)N2C(=O)c2ccc(OC)cc2)cc1	none
CC1CN(S(=O)(=O)c2ccc(Cl)c(S(=O)(=O)N3CC(C)OC(C)C3)c2)CC(C)O1 (stereo unspecified)	none
CCOc1ccc(OCc2ccc(C(=O)O)o2)cc1	none
COc1ccc(C(=O)Nc2ccnn2C2CCN(C(=O)CCC(F)(F)F)CC2)cc1	DAX1 inh-1 5.7 | DAX1 inh confirm 6.4 | SF1 mutant ctr 8.0
CCc1ccc(NC(=O)c2noc3c2CCc2ccccc2-3)cc1	none
Cc1cccc(N=Cc2ccccc2O)c1C	none
CCOC(=O)c1sc(=NC(=O)c2ccc(C)c(C)c2)n(C)c1C	none
O=C(N/N=C/c1ccoc1)c1ccccc1F	DAX1 inh-1 5.3 | DAX1 inh confirm 3.7 | SF1 mutant ctr 3.3
CCCCCc1ccc(OCCCC[n+]2cccc(C)c2)c(CCCCC)c1	none
CC1=C(C(=O)Nc2ccc(CC(=O)NCc3ccc(OC(C)C)cc3)cc2)SCCO1	ssDAF-12 act 1.0, DAX1 inh-1 15, hcDAF-12 act 5.9 | DAX1 inh confirm 23 | SF1 mutant ctr inactive
Cc1cccc(C)c1OCc1cc(C(=O)N2CCC(C3CCCCC3)C2)no1 (stereo unspecified)	DAX1 inh-1 4.7 | DAX1 inh confirm 5.0 | SF1 mutant ctr 4.0
Cc1ccc(C)c(Cn2nnc(C(=O)Nc3ccc4c(c3)OCCO4)c2N)c1	DAX1 inh-1 4.6 | DAX1 inh confirm inactive | SF1 mutant ctr 3.6
Cc1cc(NC(=O)c2cc(-c3ccccc3C)nc3ccccc23)no1	none
O=C(O)C(c1ccccc1)c1ccccc1	none
CSc1nc(Cl)cc(Nc2ccccc2N)n1	none
CCn1ccc(C(=O)Nc2ncc(C)s2)n1	DAX1 inh-1 8.9 | DAX1 inh confirm 9.4 | SF1 mutant ctr 4.4
CN(C)CCN(C(=O)c1ccc2c(c1)CCCC2)c1nc2cc3c(cc2s1)OCCO3	DAX1 inh-1 6.0, hcDAF-12 act 6.1 | DAX1 inh confirm 4.4 | SF1 mutant ctr inactive
COc1ccc(N2CCN(C3=CC(=O)N(c4cccc(Cl)c4)C3=O)CC2)cc1	none

Bioassay records from PubChem BioAssay.
